# Results from the supplement of paper PMC8253809.
# “And” between values parts separate entries of the source, which are not always exact repeats. Equal entries are not always repeated.
# What was measured:
# Test in all cases: growth inhibition (% activity, log2 RLU normalised to DMSO / staurosporine); higher = more growth inhibition
# Conditions in all cases: 33 µM
# DIPGX29 = tested on: DIPGX29 (H3.3 K27M diffuse intrinsic pontine glioma line)
# Summary of the method: (§1)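 The growth-inhibition value comes from CellTiter-Glo luminescence, log2-transformed, normalised per plate to % activity between solvent and positive control wells, and taken as the median over replicates. Treatment of pHGG cell lines and H9-derived neural stem cells with approved drugs was at a single final concentration of about 33 μM, in triplicate, for 7 days at 37 °C, 5% CO2.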
# DIPGX37 = tested on: DIPGX37 (H3.3 K27M diffuse intrinsic pontine glioma line)
# Summary of the method: as §1
# DIPGX7 = tested on: DIPGX7 (H3.3 K27M diffuse intrinsic pontine glioma line)
# Summary of the method: as §1
# DIPGX9 = tested on: DIPGX9 (diffuse intrinsic pontine glioma line)
# Summary of the method: as §1
# HGGX39 = tested on: HGGX39 (paediatric high-grade glioma line)
# Summary of the method: as §1
# HGGX6 = tested on: HGGX6 (H3.3 G34R paediatric high-grade glioma line)
# Summary of the method: as §1
# HNSC = tested on: HNSC
# Summary of the method: as §1
# SUDIPGIV = tested on: SUDIPGIV (diffuse intrinsic pontine glioma line)
# Summary of the method: as §1
# SUDIPGVI = tested on: SUDIPGVI (diffuse intrinsic pontine glioma line)
# Summary of the method: as §1
# SUDIPGXIII = tested on: SUDIPGXIII (diffuse intrinsic pontine glioma line)
# Summary of the method: as §1
Compound,growth inhibition (DIPGX29),growth inhibition (DIPGX37),growth inhibition (DIPGX7),growth inhibition (DIPGX9),growth inhibition (HGGX39),growth inhibition (HGGX6),growth inhibition (HNSC),growth inhibition (SUDIPGIV),growth inhibition (SUDIPGVI),growth inhibition (SUDIPGXIII)
O=C(O)CCNC(=O)c1ccccc1,0.362%,2.48%,0.618%,0.575%,0.895%,0.906%,-1.4%,0.839%,1.57%,1.01%
O=C(N/N=C/c1ccc([N+](=O)[O-])o1)c1ccc(O)cc1,6.1%,2.69%,4.79%,5.76%,11%,4.58%,17.4%,18.5%,13.9%,2.98%
CCN[C@H]1C[C@H](C)S(=O)(=O)c2sc(S(N)(=O)=O)cc21,1.81%,-1.68%,1.05%,0.778%,2.3%,0.627%,4.56%,-0.668%,4.36%,0.067%
CC(C)NCC(O)COc1ccc(COCCOC(C)C)cc1 (stereo not given),-3.23%,-0.456%,-0.461%,-0.782%,-1.74%,-3.85%,-7.27%,-3.11%,-2.42%,-1.46%
Cc1nc2n(c(=O)c1CCN1CCC(c3noc4cc(F)ccc34)CC1)CCCC2,2.78%,1.21%,3.37%,1.08%,3.29%,1.84%,0.606%,0.111%,-0.157%,1.25%
CCCCN1CCCCC1C(=O)Nc1c(C)cccc1C (stereo not given),-1.45%,-1.09%,-1.58%,0.909%,1.03%,0.943%,-1.77%,-2.22%,-1.08%,7.3%
CCC[C@@H]1C[C@@H](C(=O)N[C@@H]([C@H]2O[C@H](SC)[C@H](OP(=O)(O)O)[C@@H](O)[C@H]2O)[C@H](C)Cl)N(C)C1,-4.37%,-1.53%,-1.72%,-1.01%,-2.23%,-2.46%,3.42%,-1.74%,-2.75%,0.327%
Cc1ccc(-c2cc(C(F)(F)F)nn2-c2ccc(S(N)(=O)=O)cc2)cc1,0.436%,-3.87%,-0.904%,0.265%,-0.617%,-1.39%,0.519%,-5.64%,1.64%,0.102%
CN(C)c1ccc(C(=C2C=CC(=[N+](C)C)C=C2)c2ccc(N(C)C)cc2)cc1,39.6%,42.1%,42.3%,41.4%,51.4%,48.2%,72.2%,43.1%,50%,74.4%
CNC(=O)c1ccccc1Sc1ccc2c(/C=C/c3ccccn3)n[nH]c2c1,12.6%,6.36%,11.4%,17.5%,10.9%,20.3%,60.4%,4.73%,0.631%,5.66%
COc1cccc(N(C)C(=S)Oc2ccc3c(c2)CCCC3)n1,2.16%,1.79%,1.25%,2.82%,2.33%,1.82%,1.51%,0.755%,2.8%,1.12%
Cc1cccc(C)c1OCC(=O)N[C@@H](Cc1ccccc1)[C@@H](O)C[C@H](Cc1ccccc1)NC(=O)[C@H](C(C)C)N1CCCNC1=O,-0.115%,1.21%,-0.846%,1.07%,-0.0767%,1.3%,0.148%,-2.8%,-1.16%,-0.606%
O=P(O)(O)C(O)(Cn1ccnc1)P(=O)(O)O,0.235%,2.6%,0.072%,1.97%,2.08%,1.84%,1.26%,1.08%,4.43%,-0.376%
CC(C)(C)c1nc(-c2cccc(NS(=O)(=O)c3c(F)cccc3F)c2F)c(-c2ccnc(N)n2)s1,0.794%,4.39%,2.8%,1.94%,5.46%,4.05%,22.9%,-0.469%,-1.37%,-0.13%
C[C@H](Cc1cc2c(c(C(N)=O)c1)N(CCCO)CC2)NCCOc1ccccc1OCC(F)(F)F,1.54%,2.46%,0.991%,-0.478%,0.741%,-0.678%,3.54%,1.64%,1.49%,-1.83%
C[C@]12C=CC(=O)C=C1CC[C@@H]1[C@@H]2[C@@H](O)C[C@@]2(C)[C@H]1CC[C@]2(O)C(=O)CO,0.548%,0.082%,-0.697%,2.79%,1.22%,-0.621%,1.3%,-0.906%,1.51%,0.983%
Cc1ccc(NC(=O)c2ccc(CN3CCN(C)CC3)cc2)cc1Nc1nccc(-c2cccnc2)n1,4.56% and 0.376%,3.89% and 0.0929%,5.28% and 3.03%,2.43% and -0.42%,8.41% and 4.83%,5.52% and -1.5%,3.25% and -0.323%,4.42% and 1.82%,4.93% and -0.526%,-15.8% and 0.752%
CN1CCC[C@@H]1CCO[C@](C)(c1ccccc1)c1ccc(Cl)cc1,5.74%,3.39%,5.71%,2.23%,6.24%,5.32%,4.55%,0.591%,2.52%,1.69%
Cc1c(Cl)cccc1Nc1ccccc1C(=O)O,1.71%,2.72%,2.88%,2.29%,4.47%,2.44%,4.89%,-2.4%,2.85%,0.296%
Cc1cccc(Nc2ccccc2C(=O)O)c1C,-4%,-1.52%,3.05%,-3.62%,-3.34%,-4.45%,9.87%,-8.08%,-6.14%,-0.652%
CC[C@H](C)C(=O)O[C@H]1C[C@H](O)C=C2C=C[C@H](C)[C@H](CC[C@@H](O)C[C@@H](O)CC(=O)O)[C@H]21,1.52%,-5.39%,5.32%,1.14%,8.71%,5.23%,17.3%,1.99%,-4.73%,2.62%

Compound,growth inhibition (DIPGX29),growth inhibition (DIPGX37),growth inhibition (DIPGX7),growth inhibition (DIPGX9),growth inhibition (HGGX39),growth inhibition (HGGX6),growth inhibition (HNSC),growth inhibition (SUDIPGIV),growth inhibition (SUDIPGVI),growth inhibition (SUDIPGXIII)
C[C@]12CCC3=C4CCC(=O)C=C4CC[C@H]3[C@@H]1CC[C@@]2(O)CC#N,1.43%,-1.59%,-0.302%,0.24%,0.279%,-1.72%,0.249%,-0.958%,1.03%,0.668%
Cc1ccc(S(=O)(=O)NC(=O)NN2CC3CCCC3C2)cc1 (stereo not given),1.02%,1.27%,1.73%,0.944%,1.58%,-0.55%,35.3%,1.96%,-4.19%,0.367%
Cc1ccc(O)c([C@H](CCN(C(C)C)C(C)C)c2ccccc2)c1,-0.51%,1.21%,-1.14%,1.39%,7.27%,-3.24%,8.98%,2%,1.35%,-1.5%
COCCCC/C(=N\OCCN)c1ccc(C(F)(F)F)cc1,1.49%,4.31%,1.46%,3.17%,4.47%,-0.782%,-3.83%,2.23%,0.798%,2.91%
CCN1CCN(C(=O)NC(C(=O)NC2C(=O)N3C(C(=O)O)=C(CSc4nnnn4C)CSC23)c2ccc(O)cc2)C(=O)C1=O (stereo not given),-4.55%,0.256%,-3.04%,-2.18%,0.547%,-2.32%,-1.87%,-3.07%,-2.25%,-0.109%
COc1cc([C@@H]2c3cc4c(cc3[C@@H](O[C@@H]3O[C@@H]5CO[C@@H](C)O[C@H]5[C@H](O)[C@H]3O)[C@H]3COC(=O)[C@H]23)OCO4)cc(OC)c1O,12.6%,4.92%,8.84%,24.1%,10.5%,9.51%,61.4%,38.2%,3.89%,5.92%
N=C(N)N/N=C/c1c(Cl)cccc1Cl,1.41%,1.84%,1.08%,1.59%,4.69%,2.81%,1.67%,7.04%,3.21%,1.52%
CN(C)CCN(Cc1ccccc1)c1ccccn1,1.64%,2.34%,0.0331%,3.36%,5.32%,0.326%,-1.72%,-0.134%,1.29%,2.37%
CC(=O)O[C@H]1C[C@@H]2CC[C@@H]3[C@H](CC[C@@]4(C)[C@H]3C[C@H]([N+]3(C)CCCCC3)[C@@H]4OC(C)=O)[C@@]2(C)C[C@@H]1N1CCCCC1,0.923%,-0.759%,1.01%,1.13%,1.15%,-0.813%,1.96%,-0.377%,1.82%,-0.269%
O=C(O)Cc1ccccc1Nc1c(Cl)cccc1Cl,-1.37% and -2.99% and -0.71%,-1.99% and -1.73% and 0.418%,-1.57% and -1.88% and -1.25%,-1.08% and -0.109% and -0.719%,-2.62% and -2.86% and 0.69%,0.514% and 2.52% and -0.0763%,-3.6% and -4.25% and -2.46%,-6.51% and -6.18% and -5.78%,-1.69% and -1.9% and -1.43%,-0.705% and -7.4% and 0.367%
Cc1ccc(C(=O)C(C)CN2CCCCC2)cc1 (stereo not given),0.542%,0.69%,0.522%,0.564%,1.58%,2.83%,-0.193%,-0.938%,-0.166%,0.909%
CCN(CC)CCOC(=O)C1(C2CCCCC2)CCCCC1,-1.15%,-1.5%,-1.55%,-2.17%,-2.47%,-0.591%,-1.91%,-0.751%,-0.615%,0.956%
Oc1ccc(OC2CCCCO2)cc1 (stereo not given),-0.0269%,0.922%,1.6%,1.43%,2.89%,2.46%,-1.26%,0.845%,0.118%,0.895%
C[C@]12C=CC(=O)C=C1CC[C@@H]1[C@@H]2C(=O)C[C@@]2(C)[C@H]1CC[C@]2(O)C(=O)CO,-2.83%,-1.18%,-0.368%,-2.35%,-1.89%,-3.12%,-4.28%,-3.78%,-6.66%,1.72%
C[C@@H]1C/C=C/C=C/C=C/C=C/[C@H](O[C@@H]2O[C@H](C)[C@@H](O)[C@H](N)[C@@H]2O)C[C@@H]2O[C@](O)(C[C@@H](O)C[C@H]3O[C@@H]3/C=C/C(=O)O1)C[C@H](O)[C@H]2C(=O)O,1.2%,2.42%,1.64%,1.2%,1.86%,0.734%,-0.468%,0.119%,3.23%,0.668%
CC(CN(C)C)CN1c2ccccc2CCc2ccccc21 (stereo not given),-1.45%,-0.198%,-0.333%,-0.216%,4.41%,-2.56%,3.02%,1.48%,0.808%,-0.414%
Cc1cc(C#N)cc(C)c1Oc1nc(Nc2ccc(C#N)cc2)nc(N)c1Br,3.55%,-3.38%,9.93%,-0.625%,6.72%,6.05%,35.3%,1.55%,15.5%,27.6%
O=C(NC[C@H]1CN(c2ccc(N3CCOCC3=O)cc2)C(=O)O1)c1ccc(Cl)s1,-0.891%,0.377%,-0.155%,-1.03%,0.0326%,0.545%,0.606%,3.01%,-0.593%,1.19%
CCc1cc2c(cc1CC)CC(NC[C@H](O)c1ccc(O)c3[nH]c(=O)ccc13)C2,-0.957%,-0.915%,0.341%,-1.43%,0.343%,-1.65%,23.5%,1.53%,-4.28%,0.665%
O=C(O[C@H]1CN2CCC1CC2)N1CCc2ccccc2[C@@H]1c1ccccc1,1.49%,-0.261%,-0.506%,-0.425%,1.75%,0.102%,-0.949%,-0.487%,1.06%,1.13%
NCCS,-2.8%,-1.3%,-0.687%,-1.29%,-2.78%,-3.18%,0.969%,-2.89%,-5.68%,0.354%
